An excerpt weighted towards active compounds, which were near 19% of everything screened.
DT40 TDP1 CPT – qHTS for Inhibitors of human tyrosyl-DNA phosphodiesterase 1 (TDP1): qHTS in cells in presence of CPT; AID 686979, 2013; actives 12% (n = 420,000); Potency, µM (top dose mostly 46.2 µM), actives largely listed as inhibitors; chicken DT40 Tdp1-/-;hTDP1 cells + 20 nM CPT, ATP luminescence, 48 h; further: nearly all actives have a fitted effect of over 55% in size
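Chicken DT40 Tdp1-/- cells complemented with human TDP1, 400 cells/well, exposed to compounds plus 20 nM camptothecin for at least 48 h at 37 C; viability read as ATP content by CellTiter-Glo luminescence.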
IL1B secr inh – qHTS for Inhibitors of Inflammasome Signaling: IL-1-beta AlphaLISA Primary Screen. actives 4.7% (n = 360,000). THP-1 LPS/ATP IL-1B secretion, AlphaLISA, 16 h; hits give low values. activity change, % at 57.5 µM. AID 743279, 2014; in the data active means activity change below about -50%; inconclusive means mostly about -30% to -49%
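THP-1 cells pretreated 1 hr with compounds (up to 57.5 uM final), then stimulated with LPS (250 ng/mL final) plus ATP (1.25 mM final); secreted IL-1B measured by AlphaLISA after 16 hr, decreased signal indicating inhibition.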
DT40 TDP1 no CPT – qHTS for Inhibitors of human tyrosyl-DNA phosphodiesterase 1 (TDP1): qHTS in cells in absence of CPT. actives 15% (n = 420,000). DT40 Tdp1-/- hTDP1 cells, no CPT, ATP luminescence, 48 h. AID 686978, 2013. Potency, µM (top dose mostly 46.2 µM), actives largely listed as inhibitors; further: nearly all actives have a fitted effect of over 55% in size
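Camptothecin absent (DMSO only). Human TDP1-complemented DT40 knockout cells, 400 cells/well, 37 °C for minimum 48 hr; ATP measured via CellTiter-Glo, 30 min dark incubation, luminescence.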
HT1080NT lethal – qHTS for induction of synthetic lethality in tumor cells producing 2HG: qHTS for the HT-1080-NT fibrosarcoma cell line | HT-1080-NT fibrosarcoma viability, CellTiter-Glo ATP luminescence, 48 h | Potency, µM (doses to about 46.1 µM), most hits filed as cytotoxic | actives 1.6% (n = 360,000);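 further: NT is the 2HG producing partner of a matched IDH1 knockdown line; nearly all actives have a fitted effect of over 55% in size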
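HT-1080-NT; 750 cells/well; 5% FBS RPMI; 48 h compound, 37 degrees C; CellTiter-Glo luminescence; curve fitting and curve-class assignment.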
HT1080 IDH1KD tx – qHTS for induction of synthetic lethality in tumor cells producing 2HG: qHTS for the HT-1080-IDH1KD cell line | HT-1080 IDH1 knockdown viability, ATP luminescence, 48 h | Potency, µM (doses to about 46.1 µM), hits mostly cytotoxic | actives 2% (n = 360,000)
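Cytotoxicity counter-line: IDH1KD HT-1080, 48 h, CellTiter-Glo. Curves classed by r2, magnitude and activity.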
A number is an active result; . = inactive; ? = inconclusive; / = no result shown; [ ] = remark or other dose. Unless noted, the call rests on the fitted dose curve; in most records, active means well fitted curve in the direction sought with a large enough effect; inconclusive means small, poorly fitted or top-dose-only effect, or another doubt; inactive means no such curve, though single readings can be large; an effect the other way counts as inactive or inconclusive.

SMILES	DT40 TDP1 CPT	IL1B secr inh	DT40 TDP1 no CPT	HT1080NT lethal	HT1080 IDH1KD tx
COc1ccc(CN(C2CCCC2)S(=O)(=O)c2ccc(-n3cnnn3)c(OC)c2)cc1OC	?	-52	?	.	.
O=C(NCC1CCCO1)c1ccc(NC(=O)c2cccc(Cl)c2)cc1 (centres undefined)	.	.	.	.	.
O=C(CCCCCCCC(=O)N1CCCCCC1)N1CCCCCC1	23.1µM	.	?	.	.
CC1(C)CC(=O)C(N=Nc2cc(Cl)c(Cl)c(Cl)c2)=C(O)C1	.	.	.	.	.
Cc1ccc(NC(=O)CSc2nnc(Cn3cnc4ccccc43)o2)cc1	.	.	.	.	.
COc1ccc(NC(=O)COC(=O)c2ccc(OC)c(S(=O)(=O)N3CCCC3)c2)cc1OC	?	.	?	.	.
COc1cc(/C=N/NC(=O)c2ccccc2)ccc1O	.	.	.	.	.
Cc1onc(-c2ccccc2)c1C(=O)NNC(=S)NC(=O)/C=C/c1cccs1	16µM	.	23µM	?	?
CCCSC1=N/C(=C\C=C\c2ccco2)C(=O)S1	26µM	.	18µM	.	.
O=C(CCNC(=O)c1ccco1)Nc1ccccc1N1CCOCC1	.	.	.	.	.
CC(=O)Nc1ccc(S(=O)(=O)N2CCN(C(=O)c3ncoc3-c3ccccc3)CC2)cc1	?	.	12µM	.	.
COc1ccc(-c2[nH]ncc2C(=O)NCc2cccc(F)c2)cc1	.	/	.	/	/
Cc1nonc1NC(=O)CSc1nc(C2CCCCC2)nc2ccccc12	29µM	-74	23µM	.	.
CC(C)C(=O)N1CCC2(CC1)Oc1ccc(F)cc1C(=O)C21CC(c2ccc(Cl)cc2)=NO1 (centres undefined)	?	-67.4	?	.	.
COc1ccc(N/N=C(\C#N)C(N)=O)cc1	.	.	.	.	.
O=C(CCS(=O)(=O)c1ccc(Br)cc1)N1CCN(c2ccc(F)cc2)CC1	?	.	16µM	.	.
CCOc1ccc(NC(=O)Nc2cc(OCC(F)(F)F)cc(OCC(F)(F)F)c2)cc1	2.9µM	.	2.9µM	.	?
CC(=O)Nc1cccc(-c2cc(NC(C)=O)c3ncc(-c4ccc(F)cc4)n3c2)c1	?	.	14.6µM	.	?
Cc1cc(N2CCN(C(=O)c3[nH]c(C(F)(F)F)nc3-c3ccccc3)CC2)c2ccccc2n1	16.4µM	.	14.6µM	?	?
COc1ccc(CCN(C(=O)C(F)(F)F)C(C(=O)NC2CCCCC2)c2ccc(C)s2)cc1 (centres undefined)	3.3µM	.	2.8µM	.	.
COc1ccc(Cn2c(SCc3ccc(C(=O)NC4CCCCC4)cc3)nc3cccnc32)cc1	?	/	15µM	/	/
Cc1ccc(CN2CCN(Cc3cccc(-n4cccn4)c3)CC2CCO)cc1 (centres undefined)	11.6µM	.	?	.	.
Cn1c(=O)c2c(nc(CN3CCN(C(=O)c4ccco4)CC3)n2CCc2ccccc2)n(C)c1=O	.	.	?	.	.
CCC/C(=C1/c2ccccc2C(=O)N1c1ccccc1)c1ccc(O[C@@H]2CCCCO2)cc1	?	.	16µM	.	.
COc1ccc(NC(=O)C2(C)CCN2Cc2ccc(OC(C)C)cc2)cc1OC (centres undefined)	?	.	?	?	.
SMILES	DT40 TDP1 CPT	IL1B secr inh	DT40 TDP1 no CPT	HT1080NT lethal	HT1080 IDH1KD tx
CCOc1ccc(NC(=O)CN(C)C(=O)CCN2C(=O)C3CC=CCC3C2=O)cc1OCC (centres undefined)	.	.	.	.	.
CC(CCc1ccccn1)C(=O)C(C)CCc1ccccn1 (centres undefined)	?	.	?	.	.
COCCN1CCN(C(=O)c2cnn(-c3nccc(-c4ccccc4OC)n3)c2-c2ccco2)CC1	.[9.04 µM]	/	.	/	/
Cc1ccc(N2C(=O)CSC23C(=O)N(CC(=O)NCCc2ccccc2)c2ccccc23)cc1 (centres undefined)	.	/	.	/	/
CCOc1ccc(NC(=S)N2CCC(NC(=O)c3ccco3)CC2)cc1	.	.	.	.	.
c1ccc(OCc2nn3c(Cn4cnc5ccccc54)nnc3s2)cc1	16µM	.	?	.	.
O=c1[nH]c(Cc2ccccc2)nc2c1oc1ccccc12	6.5µM	.	?	.[9.24 µM]	.
CC(NC(=O)c1c(O)c2ccccc2n(C)c1=O)c1ccccc1 (centres undefined)	23.1µM	.	18.4µM	.	.
CCOc1ccc(NC2=C(OC)C(=O)c3ccccc3C2=O)cc1	21µM	-83	?	.	.
Cc1ccc(NC(=O)/C(C#N)=C(\N)C(Cl)(Cl)Cl)nc1	0.581µM	-100.3	2.06µM	?	?
CC(CNS(=O)(=O)c1ccc2c(c1)CC(=O)N2C)c1ccccc1 (centres undefined)	?	.	?	.	.
CCOc1ccccc1N1CCN(Cc2ccco2)CC1	.	.	.	.	.
CN(Cc1c(C(=O)N(C)Cc2ccccc2)nc2ccccn12)CC1Cc2ccccc2O1 (centres undefined)	18µM	.	15µM	.	.
CCCCNc1ncnc2c1cnn2-c1ccccc1	2.3µM	.	2.6µM	?	15µM
CC(=O)N1CCc2cc(Br)cc(S(=O)(=O)NCCc3ccc(Cl)cc3)c21	.	/	.	/	/
O=C(N/N=C\c1cc(Br)ccc1O)c1ccc(S(=O)(=O)N2CCCCC2)cc1	4.11µM	.	2.91µM	?	2.06µM
Cc1[nH]c2ccccc2c1/C=N/Nc1nc(Nc2ccccc2)nc(N2CCOCC2)n1	8.2µM	-80	6.5µM	?	?
COc1ccccc1OCCC(=O)N1CCN(c2ccccc2OC)CC1	?	.	?	.	.
Cc1cccc2c(=O)[nH]c3c(-c4nc(-c5ccc(Cl)cc5)cs4)c(O)cn3c12	4µM	/	7.1µM	/	/
Cc1cc(/C=C(\C#N)C(=O)Nc2ccccc2F)c(C)[nH]1	.	.	.	.	.
CC(=O)OCC(=O)Nc1c(C)cc(C)cc1C	?	.	.	.	.
Cc1cc(Cl)ccc1OCC(=O)N(Cc1ccc(N(C)C)cc1)CC1CCCO1 (centres undefined)	?	/	25.9µM	/	/
Cc1c(C(=O)NCc2ccc3c(c2)OCO3)cnn1-c1ncc2c(n1)-c1ccccc1CC2	.[9.04 µM]	/	.	/	/
CCOc1cc(/C=N\NC(=O)c2ccc(NC(=O)C(C)(C)C)cc2)ccc1OC(=O)c1cccc(C)c1	12µM	.	8.2µM	.	?
CCCCN(CCCNC(=O)c1cc(Nc2cccc(SC)c2)nc2ccccc12)Cc1ccccc1	6.5µM	/	4.1µM	/	/
Cc1ccc(N2C(=O)CCSC23C(=O)N(Cc2ccc(F)cc2)c2ccccc23)cc1 (centres undefined)	8.2µM	/	8.2µM	/	/

Compound activity (PubChem BioAssay)
